This is a sample that favours compounds with a hit; in the whole collection about 4.7% have one here.
D3 antag: antagonists of human D3 dopamine receptor; D3R cells, DiscoveRx beta-arrestin luminescence, antagonist mode; stronger effect = lower value; max response, negative = inhibition, %; actives 2.5% (n = 360,000); AID 652054; in the data active = max response below about -50%; inconclusive = no clear call, values can overlap the other calls
Target sequence (P35462 whole entry, looked up): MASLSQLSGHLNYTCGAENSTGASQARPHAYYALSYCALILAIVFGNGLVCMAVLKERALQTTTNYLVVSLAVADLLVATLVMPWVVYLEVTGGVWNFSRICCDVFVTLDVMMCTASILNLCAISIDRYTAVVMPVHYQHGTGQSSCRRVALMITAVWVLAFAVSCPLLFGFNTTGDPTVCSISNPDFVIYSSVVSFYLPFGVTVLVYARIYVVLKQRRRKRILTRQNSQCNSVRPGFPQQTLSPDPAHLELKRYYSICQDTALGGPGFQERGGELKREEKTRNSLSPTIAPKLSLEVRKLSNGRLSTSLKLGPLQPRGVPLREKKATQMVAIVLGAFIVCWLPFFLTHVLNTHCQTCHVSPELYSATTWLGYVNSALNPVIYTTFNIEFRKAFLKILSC
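Cells plated overnight at 1500 cells/well, then exposed to library compounds with dopamine controls for 90 minutes at 37 degrees C. DiscoveRx reagent added for 30–60 minutes at room temperature; luminescence read, quantitative HTS format.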
ATXN2 expr inh: inhibitors of ATXN2 expression. HEK-293 ATXN2-luciferase reporter, luminescence, 24 h. actives 0.72% (n = 360,000). Potency, µM (highest dose often 57 µM), usual class: inhibitors. AID 1745845; note: nearly all actives have a fitted effect of over 55% in size
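qHTS (up to 57 uM final) was run with 24 h compound exposure of reporter cells at 37 °C. Each well was multiplexed: SteadyGlo luminescence measured ATXN2-luciferase expression after a fluorogenic Gly-Phe-AFC viability readout (25 uM final).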
D3 ag: activates the human D3 dopamine receptor; actives 0.58% (n = 410,000); P35462; D3R DiscoveRx beta-arrestin cells, luminescence, 90 min; max activation, %; in the data active = max activation above about 30%
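Agonist mode: compounds and dopamine controls were applied to plated cells for 90 min at 37 degrees C after an overnight attachment at 1500 cells/well. Luminescent read-out followed 30 - 60 minutes at room temperature with DiscoveRx detection reagent.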
TGFb SMAD3 inh: TGF-b pathway inhibition | HepG2 CAGA-GFP TGF-b/SMAD3 reporter, GFP fluorescence, 18 h; TGF-beta stimulated, 500 pg/mL final | actives 1.2% (n = 410,000) | AID 588855 | Potency, µM (highest dose often 46.1 µM), most hits filed as inhibitors; note: nearly all actives have a fitted effect of over 65% in size
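HEPG2 CAGA-GFP cells (1000/well, DMEM with 1% FBS) were pre-incubated 2 h at 37 degrees C, given compound by pin tool, then stimulated with TGF-beta at 500 pg/mL final for 18 h before per-cell GFP fluorescence imaging.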
ATXN viability: cell viability loss in ATXN counter-screen. S2 cells (HEK-293 line with an ATXN2-luciferase reporter) viability, CellTiter-Fluor protease fluorescence, 24 h. actives 0.49% (n = 400,000). Potency, µM (top dose mostly 56.7 µM), hits mostly cytotoxic; note: nearly all actives have a fitted effect of over 40% in size
HepG2 tox-1: kills HepG2 cells in TGF-b inhibitor counter-screen. HepG2 CAGA-GFP viability, ATP luminescence, 18 h. Potency, µM (titrated, usually from 46.1 µM), hits mostly cytotoxic. actives 0.76% (n = 410,000). AID 588856
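HepG2 CAGA-GFP cells (1000/well, DMEM with 1% FBS) received compound, then TGF-beta at 500 pg/mL final, and were incubated 18 hours at 37 degrees C. Viability was read by CellTiter-Glo luminescence. Media-only wells were set as complete cell-killing and DMSO as no toxicity.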
TGFb confirm: confirmation of TGF-b signaling inhibitors in HepG2 reporter cells. shares compounds with TGFb SMAD3 inh. Potency, µM (titrated, usually from 46.1 µM), usual class: inhibitors. HepG2 CAGA-GFP TGF-b reporter, GFP fluorescence, 18 h; cells stimulated with TGF-beta, 500 pg/mL. actives 63% (n = 1,600); note: nearly all actives have a fitted effect of over 65% in size
HepG2 tox-2: counter-screen for TGF-b inhibitors: cytotoxicity in HepG2 cells; Potency, µM (doses to about 46.1 µM), usual class: inhibitors; actives 27% (n = 1,600); shares compounds with TGFb SMAD3 inh; AID 720535; HepG2 CAGA-GFP viability, ATP luminescence, 18 h; cells stimulated with TGF-beta, 500 pg/mL; note: nearly all actives have a fitted effect of over 70% in size
CCL64 TGFb inh: orthogonal confirmation of TGF-b inhibitors in CCL64 cells. shares compounds with TGFb SMAD3 inh. Potency, µM (top dose mostly 46.1 µM), hits mostly inhibitors. actives 41% (n = 1,600). CCL64 CAGA-GFP reporter, TGF-b stimulated, GFP fluorescence, 18 h; note: nearly all actives have a fitted effect of over 65% in size
COP TGFb inh: validation of TGF-b inhibitors in HepG2 COP promoter reporter. shares compounds with TGFb SMAD3 inh. HepG2 COP-GFP TGF-b reporter, GFP fluorescence, 18 h; cells stimulated by added recombinant TGF-beta. Potency, µM (doses to about 46.1 µM), hits mostly inhibitors. actives 3% (n = 1,600). AID 720537; note: nearly all actives have a fitted effect of over 70% in size
Each line names hits and unclear results; the compound was inactive in the other large screens (follow-up assays come after a bar, where shown). Unless noted, calls come from the whole dose curve; as a rule, active = well fitted curve in the direction sought with a large enough effect; inconclusive = small, poorly fitted or top-dose-only effect, or another doubt; inactive = no such curve, though single readings can be large; an effect the other way counts as inactive or inconclusive.

C[C@H]1CC[C@]2(NC1)O[C@H]1C[C@H]3[C@@H]4CC[C@H]5C[C@@H](O[C@@H]6O[C@H](CO)[C@H](O[C@@H]7O[C@H](CO)[C@@H](O)[C@H](O[C@@H]8OC[C@@H](O)[C@H](O)[C@H]8O)[C@H]7O[C@@H]7O[C@H](CO)[C@@H](O)[C@H](O)[C@H]7O)[C@H](O)[C@H]6O)CC[C@]5(C)[C@H]4CC[C@]3(C)[C@H]1[C@@H]2C	none (no result: D3 antag, ATXN2 expr inh, TGFb SMAD3 inh, ATXN viability, HepG2 tox-1)
Clc1cccc(N2Cc3cc(-c4ccccc4)ccc3-n3nncc3C2)c1	ATXN2 expr inh 22.4µM, TGFb SMAD3 inh 7.94µM, HepG2 tox-1 8.91µM (no result: ATXN viability) | TGFb confirm 20.6µM | HepG2 tox-2 inconclusive | CCL64 TGFb inh 6.51µM | COP TGFb inh inactive
Cc1cccc(C)c1-n1nnnc1C(c1cc2ccccc2o1)N1CCC(n2c(=O)[nH]c3ccccc32)CC1 (stereo not given)	ATXN2 expr inh 5.62µM, TGFb SMAD3 inh 7.08µM, ATXN viability inconclusive | TGFb confirm 5.8µM | HepG2 tox-2 inconclusive | CCL64 TGFb inh 5.8µM | COP TGFb inh inactive
C#CCN(C[C@@H]1[C@@H](OC(=O)Nc2c(C)noc2C)[C@@H](OC(=O)Nc2c(C)noc2C)Cn2c(=O)n(CCCCCC)c(=O)n21)S(=O)(=O)c1ccc(C)cc1	none
CNCCCc1ccccc1	none
O=C1NC[C@H](CCCCN2C[C@@H](Cc3ccccc3)N(CC3CCCCC3)C(=O)C2=O)N(CCC2CCCCC2)C1=O	ATXN viability inconclusive (no result: TGFb SMAD3 inh, HepG2 tox-1)
CCOC(=O)c1c(-n2c(C)cc(C=C3C(=O)NC(=O)NC3=O)c2C)sc2c1CCCC2	ATXN2 expr inh inconclusive
COc1ccc(CN2Cc3cc(-c4cccc(F)c4)ccc3-n3nncc3C2)cc1	TGFb SMAD3 inh 11.2µM | TGFb confirm 14.6µM | HepG2 tox-2 inconclusive | CCL64 TGFb inh inconclusive | COP TGFb inh inactive
O=C(/C=C/c1ccccc1)C1C(=O)c2ccccc2C1=O	none
S=C(NCCc1ccccc1)N1Cc2cc(N3CCCCC3)ccc2-n2nncc2C1	TGFb SMAD3 inh 10µM | TGFb confirm inconclusive | HepG2 tox-2 inactive | CCL64 TGFb inh inactive | COP TGFb inh inactive
Nc1cccc(NP(=O)(c2ccccc2)c2ccccc2)c1	none (no result: ATXN2 expr inh)
O=C1NCN(c2ccccc2)C12CCN(C(c1cccs1)c1nnnn1-c1ccc3c(c1)OCCO3)CC2 (stereo not given)	TGFb SMAD3 inh 12.6µM, ATXN viability inconclusive | TGFb confirm inconclusive | HepG2 tox-2 inactive | CCL64 TGFb inh 10.3µM | COP TGFb inh inactive
O=C(N[C@@H]1N=C(c2ccccc2F)c2cccc3c2N(CC3)C1=O)c1cc2ccccc2[nH]1	none (no result: D3 antag, TGFb SMAD3 inh, HepG2 tox-1)
CCOc1ccc(NC(=O)CN(c2ccc(Cl)cc2C)S(=O)(=O)c2ccccc2)cc1	TGFb SMAD3 inh inconclusive (no result: D3 antag)
Fc1cccc(-c2ccc3c(c2)CN(C(=S)NCCc2ccccc2)Cc2cnnn2-3)c1	TGFb SMAD3 inh 11.2µM | TGFb confirm inconclusive | HepG2 tox-2 inactive | CCL64 TGFb inh inconclusive | COP TGFb inh inactive
O=C(CCl)c1ccc(O)c(O)c1	TGFb SMAD3 inh inconclusive (no result: D3 antag, ATXN2 expr inh, D3 ag, ATXN viability)
